# Where “and” joins values, the source holds several entries; their conditions need not be identical. Equal entries are not always repeated. Results filed as inconclusive are left out. Some structures have more than one record in an assay (separate samples or runs), and their calls can disagree. Calls of active or inactive are those of the source. Unless noted, calls follow the shape of the dose curve; as a rule, active = well fitted curve in either direction with a large enough effect (not every such curve was filed as active); inconclusive = small, poorly fitted or top-dose-only effect, or another doubt; inactive = flat fitted curve, though single readings scatter.
# Assays:
# [1] = target: Cytochrome P450 1A2 (Homo sapiens) (UniProt P05177); experiment: p450-cyp1a2 (AID 410; calls by dose curve; also: potency is read from the fitted curve at half-maximal effect;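 as to activity change, negative = inhibition: -100% = full effect of reference inhibitor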)
# Sequence of Cytochrome P450 1A2 (Homo sapiens) (P05177 whole entry, looked up): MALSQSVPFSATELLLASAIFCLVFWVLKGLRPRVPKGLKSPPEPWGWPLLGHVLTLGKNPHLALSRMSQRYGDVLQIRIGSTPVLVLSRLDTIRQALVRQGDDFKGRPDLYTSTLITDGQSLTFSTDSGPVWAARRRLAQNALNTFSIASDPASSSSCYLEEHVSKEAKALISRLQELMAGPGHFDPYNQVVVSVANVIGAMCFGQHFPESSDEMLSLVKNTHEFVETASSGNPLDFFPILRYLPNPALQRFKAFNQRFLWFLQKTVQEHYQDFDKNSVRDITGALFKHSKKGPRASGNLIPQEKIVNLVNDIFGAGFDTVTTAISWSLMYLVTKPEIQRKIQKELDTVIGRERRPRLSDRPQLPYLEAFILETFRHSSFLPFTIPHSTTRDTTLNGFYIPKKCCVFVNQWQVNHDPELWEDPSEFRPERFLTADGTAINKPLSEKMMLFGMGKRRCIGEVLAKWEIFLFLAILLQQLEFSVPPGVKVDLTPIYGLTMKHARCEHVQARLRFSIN
# Method in brief: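 20nM CYP1A2 with 100uM Luciferin-ME (at Km) in 100mM KPO4; compound preincubated 10 min, NADPH regeneration added, 60 min at room temperature. Luciferin quantified by luminescence after detection reagent; normalized to 57 uM furafylline.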
# [2] = target: Glucocorticoid receptor (Homo sapiens) (UniProt P04150); experiment: GR-GFP Redistribution (AID 450;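 active = compounds whose dose series gives a full or clear partial fitted curve of increased nuclear translocation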; also: potency is read from the fitted curve at half-maximal effect); conditions: U2OS GR-GFP nuclear translocation, laser cytometry, 2 h
# Sequence of Glucocorticoid receptor (Homo sapiens) (P04150 whole entry, looked up, the tested form may be a part): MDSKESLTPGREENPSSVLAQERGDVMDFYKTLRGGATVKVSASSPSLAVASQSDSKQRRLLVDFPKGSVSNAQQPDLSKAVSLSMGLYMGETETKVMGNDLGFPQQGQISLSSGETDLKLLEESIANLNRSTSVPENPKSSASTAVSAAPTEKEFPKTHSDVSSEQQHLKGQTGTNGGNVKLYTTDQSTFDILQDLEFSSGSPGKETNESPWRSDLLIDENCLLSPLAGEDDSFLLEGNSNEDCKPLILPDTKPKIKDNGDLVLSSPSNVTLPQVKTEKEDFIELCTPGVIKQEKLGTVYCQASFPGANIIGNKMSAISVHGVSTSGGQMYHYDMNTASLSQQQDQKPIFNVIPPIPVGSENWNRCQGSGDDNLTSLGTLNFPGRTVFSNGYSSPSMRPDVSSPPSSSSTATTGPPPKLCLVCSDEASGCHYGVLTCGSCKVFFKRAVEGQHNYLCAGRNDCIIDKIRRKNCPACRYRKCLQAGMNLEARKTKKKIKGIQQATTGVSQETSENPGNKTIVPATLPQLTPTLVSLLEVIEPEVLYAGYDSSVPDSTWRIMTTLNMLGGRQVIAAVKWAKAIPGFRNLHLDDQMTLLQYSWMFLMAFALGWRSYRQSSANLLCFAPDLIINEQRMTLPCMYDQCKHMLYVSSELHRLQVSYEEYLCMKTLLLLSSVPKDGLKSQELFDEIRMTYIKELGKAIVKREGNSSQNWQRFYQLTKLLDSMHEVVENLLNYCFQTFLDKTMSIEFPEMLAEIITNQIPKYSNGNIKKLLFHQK
# [3] = target: Glucocorticoid receptor (Homo sapiens) (UniProt P04150); experiment: GR-EFC Redistribution (AID 451; calls by dose curve; also: potency is read from the fitted curve at half-maximal effect); conditions: CHO-K1 GR-EFC translocation, beta-gal luminescence, 2 h
# Method in brief: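 CHO-K1 cells stably expressing nuclear-localized β-gal enzyme acceptor and GR fused C-terminally to the enzyme donor fragment; ligand-driven nuclear translocation restores β-gal by complementation. Compounds titrated up to 46 uM final, 2 h at 37 °C; luminescence read.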
# [4] = Stat Signaling Pathway (AID 446);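 also: ME-180 cervical cancer cells given 40 pM IL-6 alongside compound; SIE-controlled beta-lactamase reporter measured as 460/530 nm FRET emission ratio; % is scaled to controls: 0 for no effect and ±100 for the full control effect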
# Method in brief: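 IL-6/STAT signaling read in ME-180 cells via an SIE beta-lactamase reporter. Stimulus was 40 pM IL-6 (its AC50) for 5 hrs, so both activation and inhibition register.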
# [5] = AP1 Signaling Pathway (AID 357); conditions: ME-180 (cervical carcinoma) AP-1-bla reporter, EGF-induced, beta-lactamase ratio, 5 h;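 also: ME-180 reporter cells stimulated with EGF at its EC50 level; % is scaled to controls: 0 for no effect and ±100 for the full control effect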
# Method in brief: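 Read-out was the 460nm/530nm emission ratio (excitation 405nm) after CCF4 loading for 2.5 hours at room temperature. Cells carried an AP-1-driven beta-lactamase reporter, were stimulated with EC50 EGF plus compound for 5 hours, and AC50 values came from titrations.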
# [6] = Cell Viability - BJ (AID 421; calls by dose curve;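 also: potency is read from the fitted curve at half-maximal effect; cells exposed to compound for 40 hours at 37 °C before readout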); conditions: BJ fibroblast viability, qHTS
# Method in brief: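 Quantitative HTS: ATP depletion in BJ cells after 40 hr compound exposure in complete culture medium, detected with CellTiter-Glo; AC50 from standard Hill fits.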
# [7] = Cell Viability - Jurkat (AID 426;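 active = dose-dependent loss of cell ATP signal giving a full or clear fitted curve, ranked by lower potency value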; also: potency is read from the fitted curve at half-maximal effect); conditions: qHTS
# Method in brief: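 Jurkat (Clone E6-1) cells, 5000/well in complete medium, exposed to compounds for 40 hr at 37C; intracellular ATP measured by CellTiter-Glo luminescence after 20 min at room temperature. AC50 from Hill fits.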
# [8] = Cell Viability - Hek293 (AID 427;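 active = compounds whose dose-response curve shows a full or clear partial loss of cell viability, called from curve shape rather than a numeric limit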;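 also: potency is read from the fitted curve at half-maximal effect; cells exposed to compound for 40 hours at 37 °C before reading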); conditions: qHTS
# Method in brief: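 AC50 values derive from Hill-modelled concentration-response of ATP-based luminescence, normalized between DMSO-only and 100 uM tamoxifen controls. Cells were exposed in complete culture medium for 40 hr at 37 °C before detection.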
# [9] = Cell Viability - HepG2 (AID 433; calls by dose curve;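 also: potency is read from the fitted curve at half-maximal effect; potency for ATP loss meaning cytotoxicity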); conditions: qHTS
# Method in brief: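 ATP luminescence (CellTiter-Glo) after 40 h compound exposure, 37 °C, HepG2, 1500 cells/well, complete medium. Normalized: DMSO = basal, 100 uM tamoxifen = 100% inhibition. AC50 via standard Hill equation.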
# [10] = Cell Viability - MRC5 (AID 434; calls by dose curve;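 also: potency is read from the fitted curve at half-maximal effect; potency reflects cytotoxicity seen as loss of intracellular ATP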); conditions: MRC5 lung fibroblast viability, qHTS
# Method in brief: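 MRC5 normal human lung fibroblasts (1500/well) were treated with compounds for 40 hr at 37 °C in complete medium, and viable cells were measured as intracellular ATP by CellTiter-Glo luminescence. AC50 came from Hill fits, normalized to DMSO and 100 uM tamoxifen.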
# [11] = Cell Viability - SK-N-SH (AID 435; calls by dose curve; also: potency is read from the fitted curve at half-maximal effect); conditions: SK-N-SH neuroblastoma cell viability qHTS
# Method in brief: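 CellTiter-Glo ATP luminescence, 20 min RT read; cells pre-plated 5 hr, compound 40 hr at 37 °C, 1500 cells/well, complete medium. Normalized DMSO = 0, 100 uM tamoxifen = 100% inhibition; Hill-fit AC50.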
# [12] = NFAT Signaling Pathway (AID 444); conditions: Jurkat NFAT-bla M1, carbachol, beta-lactamase ratio, 5 h;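 also: carbachol stimulus at about its EC50 of 1 µM final; % is scaled to controls: 0 for no effect and ±100 for the full control effect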
# Method in brief: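 Jurkat cells carrying an NFAT-driven β-lactamase reporter and co-transfected muscarinic M1 receptor were treated with compound plus carbachol (1 uM final, an EC50 level) for 5 h at 37 °C. CCF4 loading followed for 1 h at RT; 460/530 nm ratio gave %activity.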
# [13] = Cell Viability - N2a (AID 540; active = well fitted curve in the direction sought with a large enough effect; an effect the other way counts as inactive or inconclusive;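 also: plate controls were DMSO alone for no effect and tamoxifen control for full effect; nearly all actives have a fitted effect of over 45% in size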)
# Method in brief: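 Mouse neuroblastoma N2a cells, 1500/well, exposed to compounds 40 h at 37 °C in complete medium. Viability measured as cellular ATP by CellTiter-Glo luminescence; AC50 from Hill fits of concentration-response.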
# [14] = Cell Viability - NIH 3T3 (AID 541; active = well fitted curve in the direction sought with a large enough effect; an effect the other way counts as inactive or inconclusive; also: nearly all actives have a fitted effect of over 25% in size; also: potency is read from the fitted curve at half-maximal effect)
# Method in brief: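 Mouse NIH 3T3 fibroblasts, 1000 cells/well, rested 5 hr at 37 °C, then exposed to compound for 40 hr at 37 °C in complete medium. Viability read as intracellular ATP by CellTiter-Glo luminescence; AC50 from Hill-equation fits of concentration-response data.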
# [15] = Cell Viability - HUV-EC-C (AID 542; active = well fitted curve in the direction sought with a large enough effect; an effect the other way counts as inactive or inconclusive; also: % is scaled to controls: 0 for no effect and ±100 for the full control effect; nearly all actives have a fitted effect of over 35% in size)
# Method in brief: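 HUV-EC-C human vascular endothelial cells, 1000/well, exposed to compound for 40 hr at 37 °C in complete medium. Intracellular ATP was read by CellTiter-Glo luminescence. AC50 came from Hill-equation fits of concentration-response data.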
# [16] = Cell Viability - SH-SY5Y (AID 544; active = well fitted curve in the direction sought with a large enough effect; an effect the other way counts as inactive or inconclusive;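 also: 0% = DMSO alone and -100% = 100 µM tamoxifen; nearly all actives have a fitted effect of over 55% in size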)
# Method in brief: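 SH-SY5Y human neuroblastoma cells (1500/well) incubated 5 h, then compound-treated 40 h at 37 °C in complete medium. Viability read as intracellular ATP by CellTiter-Glo luminescence after 20 min; AC50 from Hill-equation fits of qHTS concentration-response.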
# [17] = Cell Viability - Renal Proximal Tubule (AID 545; active = well fitted curve in the direction sought with a large enough effect; an effect the other way counts as inactive or inconclusive;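 also: 0% = DMSO only and -100% = 100 µM tamoxifen; nearly all actives have a fitted effect of over 40% in size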)
# Method in brief: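 Rat kidney proximal tubule cells, freshly isolated; 1000 cells/well, 5 hr settle, compound 40 hr 37 °C. CellTiter-Glo 20 min RT, luminescence read. AC50 by standard Hill fit.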
# [18] = Cell Viability - Mesenchymal (AID 546; active = well fitted curve in the direction sought with a large enough effect; an effect the other way counts as inactive or inconclusive;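 also: cells exposed to compound for 40 hours before reading; 0% = DMSO only and -100% = 100 µM tamoxifen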)
# Method in brief: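 Normal human renal glomerulus-derived kidney mesenchymal cells, 1000 per well in complete medium, were treated with compounds for 40 hr at 37 °C. Viability was read as intracellular ATP by CellTiter-Glo luminescence; AC50 values came from Hill-equation fits of qHTS concentration-response data.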
# [19] = Cell Viability - H-4-II-E (AID 543; active = well fitted curve in the direction sought with a large enough effect; an effect the other way counts as inactive or inconclusive; also: potency is read from the fitted curve at half-maximal effect; nearly all actives have a fitted effect of over 35% in size)
# Method in brief: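 Rat hepatoma H-4-II-E cells, 1500 per well, treated 40 h at 37 °C in complete medium. Cellular ATP read by CellTiter-Glo luminescence; AC50 from Hill fits of concentration-response.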
smiles,measurement,setting,value
CCN(c1ccccc1)c1cc(NC)[n+](C)c(C)n1,Potency,[1],31.6 µM (active)
same,Potency,[2],> 46 µM (inactive)
same,Potency,[3],> 46 µM (inactive)
CCOC(=O)C1=C[C@]2(CC)CCCN3CCc4c(n1c1ccccc41)[C@@H]32,outcome,[4],inactive
same,Potency,[2],> 20.6 µM (inactive)
CCCC(CCC)C(=O)O,"activity change, negative = inhibition",[5]; at 38 µM (top of the series),10.8% (inactive)
same,Potency,[1],inactive
same,Potency,[6],> 92 µM (inactive)
same,Potency,[7],> 92 µM (inactive)
same,Potency,[8],> 92 µM (inactive)
same,Potency,[9],> 92 µM (inactive)
same,Potency,[10],> 92 µM (inactive)
same,Potency,[11],> 92 µM (inactive)
same,"activity change, negative = inhibition",[12]; at 38 µM (top of the series),4.56% (inactive)
same,outcome,[4],inactive
same,Potency,[2],> 46 µM (inactive)
same,Potency,[3],> 46 µM (inactive)
same,outcome,[13],inactive
same,Potency,[14],inactive
same,outcome,[15],inactive
same,outcome,[16],inactive
same,outcome,[17],inactive
same,outcome,[18],inactive
Cc1cc2c(C(C)C)c(O)c(O)c(C=O)c2c(O)c1-c1c(C)cc2c(C(C)C)c(O)c(O)c(C=O)c2c1O,Potency,[1],15.8 µM (active)
same,"activity change, negative = inhibition",[12]; at 17.2 µM (top of the series),-68.3% (active)
same,Potency,[2],> 20.6 µM (inactive) and > 46 µM (inactive)
same,Potency,[3],> 20.6 µM (inactive) and > 46 µM (inactive)
C[C@]12CCC(=O)C=C1CC[C@@H]1[C@@H]2[C@@H](O)C[C@@]2(C)[C@H]1CC[C@]2(O)C(=O)CO,"activity change, negative = inhibition",[5]; at 17.2 µM (top of the series),-3.8% (inactive)
same,"activity change, negative = inhibition",[12]; at 17.2 µM (top of the series),18.6% (inactive)
same,outcome,[4],inactive
CCOC(=O)C1=C[C@@]2(CC)CCCN3CCc4c(n1c1ccccc41)[C@H]32,"activity change, negative = inhibition",[5]; at 38 µM (top of the series),94.5% [activator] (active)
same,Potency,[1],inactive and 39.8 µM (active)
same,"activity change, negative = inhibition",[12]; at 17.2 µM (top of the series),-3.7% (inactive)
same,"activity change, negative = inhibition",[12]; at 38 µM (top of the series),0.129% (inactive)
same,outcome,[4],inactive
same,Potency,[2],> 46 µM (inactive) and > 20.6 µM (inactive)
same,Potency,[3],> 46 µM (inactive) and > 20.6 µM (inactive)
NCCc1ccc(O)c(O)c1,"activity change, negative = inhibition",[5]; at 38 µM (top of the series),2.68% (inactive)
same,"activity change, negative = inhibition",[12]; at 38 µM (top of the series),11.4% (inactive)
same,outcome,[4],inactive
Cn1cnc([N+](=O)[O-])c1Sc1ncnc2nc[nH]c12,"activity change, negative = inhibition",[5]; at 38 µM (top of the series),8.24% (inactive)
same,Potency,[6],> 92 µM (inactive)
same,Potency,[7],0.384 µM (active)
same,Potency,[8],2.04 µM (active)
same,Potency,[10],> 92 µM (inactive)
same,Potency,[11],0.529 µM (active)
same,"activity change, negative = inhibition",[12]; at 17.2 µM (top of the series),13.3% (inactive)
same,"activity change, negative = inhibition",[12]; at 38 µM (top of the series),19.1% (inactive)
same,outcome,[4],inactive
same,Potency,[2],> 46 µM (inactive) and > 20.6 µM (inactive)
same,Potency,[3],> 46 µM (inactive) and > 20.6 µM (inactive)
same,Potency,[14],3.98 µM (active)
same,outcome,[15],inactive
same,Potency,[19],0.631 µM (active)
CC(C)(Sc1ccc(CCN(CCCCC2CCCCC2)C(=O)NC2CCCCC2)cc1)C(=O)O,Potency,[1],inactive
same,Potency,[2],> 46 µM (inactive)
same,Potency,[3],> 46 µM (inactive)
NC[C@H](O)c1ccc(O)c(O)c1,"activity change, negative = inhibition",[5]; at 38 µM (top of the series),-15.3% (inactive) and -4.21% (inactive)
same,"activity change, negative = inhibition",[12]; at 38 µM (top of the series),-7.25% (inactive) and 5.9% (inactive)
same,outcome,[4],inactive
same,Potency,[2],> 46 µM (inactive)
same,Potency,[3],> 46 µM (inactive)
CC(C)C[C@H](NC(=O)[C@@H](O)[C@H](N)Cc1ccccc1)C(=O)O,Potency,[1],inactive
same,Potency,[2],> 46 µM (inactive)
same,Potency,[3],> 46 µM (inactive)
NC(=O)c1ccc(-c2nc(-c3ccc4c(c3)OCO4)c(-c3ccccn3)[nH]2)cc1,Potency,[2],> 46 µM (inactive)
same,Potency,[3],> 46 µM (inactive)
COc1ccc2nc(S(=O)Cc3ncc(C)c(OC)c3C)[nH]c2c1 (stereo not given),"activity change, negative = inhibition",[5]; at 17.2 µM (top of the series),4.02% (inactive) and -1.7% (inactive)
same,"activity change, negative = inhibition",[12]; at 17.2 µM (top of the series),-26.1% (inactive) and -10.4% (inactive)
same,outcome,[4],inactive
Cc1ccc2c(c1)C(=O)[C@@]1(O)CCN(c3ccccc3)C1=N2,Potency,[1],3.98 µM (active)
same,Potency,[2],> 46 µM (inactive)
same,Potency,[3],> 46 µM (inactive)
N#Cc1ccc(C(c2ccc(C#N)cc2)n2cncn2)cc1,"activity change, negative = inhibition",[5]; at 17.2 µM (top of the series),-15.5% (inactive)
same,"activity change, negative = inhibition",[12]; at 17.2 µM (top of the series),-8.25% (inactive)
same,outcome,[4],inactive
same,Potency,[2],> 20.6 µM (inactive)
same,Potency,[3],> 20.6 µM (inactive)
Cc1cn[nH]c1,"activity change, negative = inhibition",[5]; at 38 µM (top of the series),13.5% (inactive)
same,"activity change, negative = inhibition",[12]; at 38 µM (top of the series),-5.73% (inactive)
same,outcome,[4],inactive
same,Potency,[2],> 46 µM (inactive)
same,Potency,[3],> 46 µM (inactive)
CCC(C)(C)C(=O)O[C@H]1C[C@@H](C)C=C2C=C[C@H](C)[C@H](CC[C@@H]3C[C@@H](O)CC(=O)O3)[C@H]21,Potency,[2],> 46 µM (inactive)
same,Potency,[3],> 46 µM (inactive)

# Source: PubChem BioAssay (NCATS)
